Assay results published in ChEMBL document CHEMBL1201862, “PubChem BioAssay data set” (2004).
“And” between values parts separate entries of the source, which are not always exact repeats. Equal entries are not always repeated. Hit rate of the full screen: of about 400,000 compounds, about 2,100 (0.53%) were called active. Another 14% or so got no clear call; they are omitted. How the calls were made is not given here. For the sample, actives were picked, then their nearest neighbours and some compounds at random.

These compounds were tested against Ataxin-2 (Homo sapiens) (UniProt Q99700) (assay: qHTS for Inhibitors of ATXN expression.).
Format: functional

Ataxin-2 (Homo sapiens), sequence (Q99700 whole entry): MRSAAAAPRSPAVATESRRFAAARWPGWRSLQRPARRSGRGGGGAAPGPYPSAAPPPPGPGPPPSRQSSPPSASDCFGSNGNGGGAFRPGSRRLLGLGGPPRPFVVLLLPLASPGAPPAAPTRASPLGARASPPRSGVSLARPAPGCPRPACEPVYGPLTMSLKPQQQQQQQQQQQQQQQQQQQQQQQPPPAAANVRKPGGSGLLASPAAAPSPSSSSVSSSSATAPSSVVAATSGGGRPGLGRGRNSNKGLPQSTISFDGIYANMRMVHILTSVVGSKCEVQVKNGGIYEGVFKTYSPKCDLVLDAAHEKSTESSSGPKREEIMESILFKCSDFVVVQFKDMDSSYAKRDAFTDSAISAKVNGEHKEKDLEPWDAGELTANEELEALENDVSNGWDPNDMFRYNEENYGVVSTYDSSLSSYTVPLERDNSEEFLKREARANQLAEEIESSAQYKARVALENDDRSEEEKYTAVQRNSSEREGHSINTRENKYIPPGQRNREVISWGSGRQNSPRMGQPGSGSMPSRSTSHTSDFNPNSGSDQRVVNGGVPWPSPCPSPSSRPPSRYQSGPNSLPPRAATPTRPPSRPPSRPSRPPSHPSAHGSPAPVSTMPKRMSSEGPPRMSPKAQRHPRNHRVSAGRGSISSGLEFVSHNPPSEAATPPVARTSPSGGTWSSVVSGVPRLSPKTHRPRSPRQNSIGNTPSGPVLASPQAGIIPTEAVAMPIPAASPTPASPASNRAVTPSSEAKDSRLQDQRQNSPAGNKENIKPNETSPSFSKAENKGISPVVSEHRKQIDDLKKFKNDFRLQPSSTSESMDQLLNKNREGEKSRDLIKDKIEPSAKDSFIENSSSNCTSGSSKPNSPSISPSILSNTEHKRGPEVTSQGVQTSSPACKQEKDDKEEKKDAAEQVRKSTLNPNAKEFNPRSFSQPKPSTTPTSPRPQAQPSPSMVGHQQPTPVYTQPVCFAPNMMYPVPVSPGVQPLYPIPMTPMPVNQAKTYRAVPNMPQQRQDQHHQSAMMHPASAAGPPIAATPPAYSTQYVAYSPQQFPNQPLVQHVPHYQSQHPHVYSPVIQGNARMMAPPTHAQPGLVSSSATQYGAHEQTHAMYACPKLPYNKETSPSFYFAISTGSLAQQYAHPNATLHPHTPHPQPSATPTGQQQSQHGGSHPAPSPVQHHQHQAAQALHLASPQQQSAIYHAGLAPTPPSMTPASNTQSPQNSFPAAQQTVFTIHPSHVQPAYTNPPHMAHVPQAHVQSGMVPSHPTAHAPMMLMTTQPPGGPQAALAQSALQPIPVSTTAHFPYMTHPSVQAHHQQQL

Compound	Potency
Cc1cccc(N(CC(O)Cn2c3ccccc3c3ccccc32)S(=O)(=O)c2ccc(F)cc2)c1 (centres undefined)	15.8 µM (active)
O=C(O)C(=O)/C(=C\c1cccc(Cl)c1)c1ccc2ccccc2n1	inactive
C=CCn1c(SCC(=O)c2[nH]c(C)c(C(=O)OCC)c2C)nc2scc(-c3ccc(OC)c(OC)c3)c2c1=O	20 µM (active)
CCOC(=O)C1CCCN(C(=O)c2ccc(Cn3c(=S)[nH]c4cc(C(=O)OC)ccc4c3=O)cc2)C1 (centres undefined)	inactive
Nc1cccc2c1C(=O)N(C(=O)/C=C/c1ccc(F)cc1)C2=O	inactive
CCN(CC)CCNc1ccc(C)c2sc3ccc(O)cc3c(=O)c12	33.6 µM (active)
CCCc1cc(CNC(=O)C2CCC(=O)N(CCc3cccc(F)c3)C2)on1 (centres undefined)	35.5 µM (active)
CC(C)N(CCNCc1nnc(-c2ccccc2)o1)C(C)C	inactive
Cc1c2c(n3c(nc4ccccc43)c1C#N)N(CCN(C)C)CC2	inactive
Cc1cc(-c2nc3cccnc3s2)ccc1NS(=O)(=O)c1ccc2c(c1)OCCO2	inactive
CCc1ccc(OCCn2c(C3CC(=O)N(Cc4ccc(F)cc4)C3)nc3ccccc32)cc1 (centres undefined)	39.8 µM (active)
Cc1nnc(NC(=O)CSc2cn(CCNC(=O)c3ccccc3)c3ccccc23)s1	inactive
O=C(CCN1CCOCC1)N/N=C/c1cc(Br)cc(Br)c1O	inactive
COc1ccc(-c2cc(C(F)(F)F)nc(SCC(=O)Nc3ccc(C(C)=O)cc3)n2)cc1	31.6 µM (active)
COc1ccccc1N1CCN(C(=O)C2CCN(S(=O)(=O)c3ccccc3F)CC2)CC1	inactive
COc1ccccc1/C=N/OC(=O)c1ccc(C)cc1	inactive
CCCn1c(/C=C/c2cc[n+](C)cc2)nc2ccccc21	inactive
CC[C@@H]1Cc2cc(O)ccc2C2=C1c1ccc(O)cc1C[C@H]2CC	39.8 µM (active) and 22.4 µM (active)
O=C(O)c1ccc(N/N=C/c2ccc(-c3ccc(Cl)cc3Cl)o2)cc1	inactive
Cc1cc(C(=O)COC(=O)Cc2c(F)cccc2Cl)c(C)n1C	inactive
COCc1cc(=O)oc2cc(NS(=O)(=O)c3ccc(C)cc3)ccc12	inactive
COc1ccccc1C(=O)Nc1c(C(=O)N(C)Cc2ccccc2)sc2nc(C)c(Cl)c(C)c12	11.2 µM (active)
CC(C)C(Cl)=NOC(=O)Nc1ccc(S(N)(=O)=O)cc1	21.2 µM (active)
O=C(Nc1nc2ccccc2s1)c1cc2c(s1)-c1ccccc1OC2	inactive
COc1ccc(CCNc2ncnc3c2cnn3-c2cc(Cl)ccc2C)cc1	22.4 µM (active)

Compound	Potency
CCCCCC(=O)Nc1ncc2c(n1)CC(c1cccs1)CC2=O (centres undefined)	inactive
CCCn1c(O)nnc1SCC(=O)N(C1CCCCC1)C1CCS(=O)(=O)C1 (centres undefined)	inactive
Cc1cc(/C=C2/C(=N)N3C(=NC2=O)SN=C3S(C)(=O)=O)c(C)n1-c1ccccc1	inactive
CCCCn1c(NC(C)=O)c(C#N)c2nc3ccccc3nc21	inactive
COc1ccc(CC(=O)Nc2sc3c(c2C(=O)Nc2cccc(Cl)c2)CCCCC3)cc1	28.2 µM (active)
CCN(CC)S(=O)(=O)c1ccc(C(=O)N(c2ccc(C)cc2)C2C=CS(=O)(=O)C2)cc1 (centres undefined)	inactive
COCCNC(=O)/C(=C/c1ccccc1Cl)c1ccccc1	inactive
COc1ccc2c(c1)CCC1=C2N=C(S)NC1c1ccc(N(C)C)cc1 (centres undefined)	inactive
O=C1/C(=C/c2ccco2)SC(=S)N1CCC(=O)N1CCCCC1CCO (centres undefined)	17.8 µM (active)
Cc1cc(C)c(OCCN2CCOCC2)c(Cl)c1	inactive
CCc1nnc(NC(=O)CSc2nc3c(cc2C#N)CCC3)s1	inactive
COc1ccccc1/C=C/C(=O)NCC(=O)N=Nc1c(O)[nH]c2ccccc12	inactive
CCOC(=O)C1=C(Cc2ccc(Cl)cc2)C(=O)c2ccccc2C1=O	31.6 µM (active)
CC(C)C(NC(=O)C1CCCCC1)C(=O)NC1CCCC(C)C1C (centres undefined)	inactive
COc1cccc(OCC(=O)Nc2ccccc2-c2ccccc2)c1	inactive
CC(=O)N1CCCc2cc(S(=O)(=O)N(C)CC(=O)Nc3ccccc3)ccc21	inactive
Cc1oc(-c2ccccc2F)nc1C[S+]([O-])CC(=O)NCc1ccc(F)cc1 (centres undefined)	inactive
CC(C)(C)c1ccc(OCCCC(=O)Nc2cccc(S(=O)(=O)N3CCOCC3)c2)cc1	28.2 µM (active)
CCN(C(=O)COc1cccc2cccnc12)C1CCS(=O)(=O)C1 (centres undefined)	inactive
CNS(=O)(=O)c1ccc2c3c(cccc13)C(=O)N2	inactive
O=C(CSc1nc2cc(Cl)c(Cl)cc2[nH]1)c1ccc2c(c1)OCO2	inactive
Nc1nc2nc(-c3cccs3)cc(C(F)(F)F)n2n1	inactive
COc1ccc(-c2c(C)n[nH]c2-c2ccc(OC)c(C)c2O)cc1	39.8 µM (active)
CCCCc1c(-c2cccc(Br)c2)ncn1CCc1ccccc1OC	28.2 µM (active)
CCOC(=O)c1c(C)oc2c1c(C(c1ccccc1)N1CCOCC1)c(O)c1ccccc12 (centres undefined)	39.8 µM (active)

Compound	Potency
CCN(CCCNC(=O)c1cc(Nc2ccc(OC)cc2)nc2ccccc12)c1cccc(C)c1	inactive
CC(=O)Oc1ccc2c(c1)Oc1cc(OC(C)=O)ccc1C21OC(=O)c2ccccc21	inactive
CCOc1ccc(Nc2oc(/C=C/c3cccc(OC)c3)nc2C#N)cc1	inactive
COc1cccc(-c2cc(C(F)(F)F)c(C#N)c(O)n2)c1	inactive
CN(C)c1ccc(/C=C/c2nc3ccccc3s2)cc1	inactive
CC(C)(C)c1ccc(CN2N=Nc3ccccc3S2(=O)=O)cc1	39.8 µM (active)
N=C(Cc1ccc(Cl)cc1)NOC(=O)c1cccc2ccccc12	39.8 µM (active)
CCCCN(C)C1=CC2=CC(=C(C#N)C#N)CCC2CC1 (centres undefined)	inactive
CN(C)c1ccc(C=Cc2cnccn2)cc1	inactive
COCCN1C(=O)c2[nH]nc(-c3cc(C)ccc3O)c2C1c1ccc(C(C)C)cc1 (centres undefined)	39.8 µM (active)
CCC(=O)Oc1c(C(=O)CC)cc2c(C)cc(=O)oc2c1C	inactive
CCc1cccc2c1Sc1ccccc1CC2N1CCNCC1 (centres undefined)	39.8 µM (active)
CC(=O)c1ccc(F)c(-c2cc(C)cc3c2OC(CNC(=O)c2csc(C)n2)C3)c1 (centres undefined)	inactive
COCCCNC(=O)/C(C#N)=C/c1c(N2CCN(C)CC2)nc2c(C)cccn2c1=O	inactive
COc1ccc(S(=O)(=O)Nc2ccc(-n3cccc3)cc2)cc1	inactive
CC(C)(C)OC(=O)NNc1c2ccccc2nc2ccccc12	inactive
COc1ccc(NC(=O)CSc2c3c(nc4ccccc24)CCCC3)c(OC)c1	39.8 µM (active)
CCc1nc(Nc2cccc(OC)c2)c2oc3ccccc3c2n1	inactive
CN(C)S(=O)(=O)c1ccc(SCC(=O)Nc2cccc(S(=O)(=O)N3CCCC3)c2)nc1	inactive
CCOc1ccc(C(=O)Oc2cc(C)nc(O)c2[N+](=O)[O-])cc1OCC	inactive
COc1cc(C(CCN2CCCC(C)C2)c2c(OC)cc(OC)c3c(-c4ccccc4)cc(=O)oc23)cc(OC)c1OC (centres undefined)	31.6 µM (active)
Fc1ccc(-c2nc3cnccn3c2NC2CCCC2)cc1	inactive
Cc1ccc2nc(Cl)c(C#N)cc2c1	inactive
CC(C)(C)c1ccc(C(=O)NNc2ncccc2-n2cccc2)cc1	inactive
Cc1nn(C(C)C(=O)NCC2CCCO2)c(C)c1[N+](=O)[O-] (centres undefined)	inactive

Compound	Potency
CCOC(=O)N1CCN(CC(O)COc2cc(C)cc(C)c2)CC1 (centres undefined)	inactive
COC(=O)c1nc2ccc(N3CCOCC3)cc2c(C)c1C(=O)OC	inactive
CCOCCCNC(=O)CN1CCN(S(=O)(=O)c2ccc3c(c2)CCC3)CC1	inactive
CCCSC(=S)c1c(C)nn(-c2ccccc2)c1O	22.4 µM (active)
Cc1cc(N2CCN(C)CC2)nc2ccc(NC(=O)Nc3ccccc3)cc12	17.8 µM (active)
O=C(NCc1ccccc1)c1cc2ccc(O)cc2oc1=O	inactive
CCOc1ncccc1C(=O)Nc1nc(C(C)(C)C)cs1	39.8 µM (active)
Cc1ccc(S(=O)(=O)N2CCN(C(=O)COC(=O)Cc3ccc(Cl)cc3)CC2)c(C)c1	inactive
Cc1nn(C)c(Sc2ccccn2)c1[N+](=O)[O-]	inactive
N#Cc1ccc(C(=O)CSc2nnc(-c3ccc(C(F)(F)F)cn3)s2)cc1	inactive
Cc1ccc(CSc2nnc([C@@H]3CCCN3C(=O)OC(C)(C)C)o2)cc1	inactive
COCCN=C(S)NCCCNc1nc2cc3c(cc2cc1C#N)OCO3	inactive
c1ccc(-c2cnn3c(-c4ccccc4)c(-c4ccccc4)nc3n2)cc1	inactive
C=CC[C@@H](Cc1ccc(F)cc1)C(=O)OC[C@H]1CCCN1C(=O)[C@@H](CC=C)CC(=O)N(CCO)Cc1ccccc1	39.8 µM (active)
Cc1c2ccccc2nc2ccccc12	inactive
C#CCOCCOCCOCCNc1nc(N2CCN(C(=O)CCCCCCCCCCNC(=O)[C@H](CCCCN)n3cc(C[C@@H](C)CC)nn3)CC2)nc(N2CCN(C(=O)CCCCCCCCCCNC(=O)[C@H](CCCN=C(N)N)n3cc(C[C@@H](C)CC)nn3)CC2)n1	20 µM (active)
CC1CCN(C(=O)c2ccc3c(c2)C(=O)c2ccccc2-3)CC1	inactive
CCc1nnc(NC(=O)CSc2nc(C)c3c(c2C#N)CCCC3)s1	inactive
CC1CCCCC1NC(=O)COC(=O)c1c2c(nc3ccccc13)/C(=C/c1ccco1)CC2 (centres undefined)	inactive
COc1ccc2oc3cc(NCCN(C)C)ccc3c(=O)c2c1	inactive
CC(c1ccon1)N(C)C(=O)c1cnn(-c2ncc3c(n2)-c2ccccc2CC3)c1C1CC1 (centres undefined)	inactive
CCCCc1c(Cc2ccccc2)ncn1CCc1ccccc1OC	15.8 µM (active)
Cc1cc(C)n(-c2nc(NCCCN(C)C)c3c4c(sc3n2)CCCC4)n1	25.1 µM (active)
C=CCNC(=O)C1CC(=O)N(c2ccc(OCC(=O)N3CCCC3)cc2)C1 (centres undefined)	inactive
